Laboratory results published in PubChem BioAssay (EPA / NIEHS).
Calls of active or inactive are those of the source. Rule for the calls: active = hit-call score of the fitted dose curve at least 0.9, where 1 is the maximum; inactive = score below 0.9.

target: Hypoxia-inducible factor 1-alpha (Homo sapiens) (UniProt Q16665); assay: ATG_HIF1a_CIS: Attagene CIS-FACTORIAL HepG2 Assay for human Hypoxia Inducible Factor 1 (HIF1A) (AID 2282951); settings: HepG2 Attagene cis-factorial HIF1a reporter transcription; actives raise or lower the signal
Sequence (Q16665 whole entry, looked up): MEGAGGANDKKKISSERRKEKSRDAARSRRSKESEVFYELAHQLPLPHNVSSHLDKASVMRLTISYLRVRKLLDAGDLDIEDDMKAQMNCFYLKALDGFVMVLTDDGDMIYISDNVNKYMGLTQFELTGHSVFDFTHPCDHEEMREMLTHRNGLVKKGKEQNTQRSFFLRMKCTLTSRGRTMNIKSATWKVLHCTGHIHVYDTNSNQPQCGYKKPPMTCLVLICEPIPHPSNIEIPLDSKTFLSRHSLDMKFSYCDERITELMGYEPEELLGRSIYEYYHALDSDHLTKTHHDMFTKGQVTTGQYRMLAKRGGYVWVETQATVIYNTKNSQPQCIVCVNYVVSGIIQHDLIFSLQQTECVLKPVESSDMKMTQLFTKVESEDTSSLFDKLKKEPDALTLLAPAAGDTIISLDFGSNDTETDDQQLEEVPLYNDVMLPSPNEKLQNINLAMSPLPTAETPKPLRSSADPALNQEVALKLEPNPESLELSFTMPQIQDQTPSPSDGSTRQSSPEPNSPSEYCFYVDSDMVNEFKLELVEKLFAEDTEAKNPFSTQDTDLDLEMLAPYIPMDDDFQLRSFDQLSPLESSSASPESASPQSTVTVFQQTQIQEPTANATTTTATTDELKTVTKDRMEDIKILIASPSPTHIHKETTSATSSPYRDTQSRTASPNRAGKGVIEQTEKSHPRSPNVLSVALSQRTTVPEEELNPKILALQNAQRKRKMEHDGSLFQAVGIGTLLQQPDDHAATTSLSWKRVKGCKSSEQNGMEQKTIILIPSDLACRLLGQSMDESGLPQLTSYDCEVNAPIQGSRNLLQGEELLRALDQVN
Method: ATG_CIS is a cell-based, multiplexed-readout assay that uses HepG2, a human liver cell line, with measurements taken at 24 hours after chemical dosing in a 24-well plate.ATG_HIF1a_CIS is one of 52 assay component(s) measured or calculated from the ATG_CIS assay. It is designed to make measurements of mRNA induction, a form of inducible reporter, as detected with fluorescence intensity signals by Reverse transcription polymerase chain reaction (RT-PCR) and Capillary electrophoresis technology.Data from the assay component ATG_HIF1a_CIS was analyzed into 1 assay endpoint. This assay endpoint, ATG_HIF1a_CIS, was analyzed with bidirectional fitting relative to DMSO as the negative control and baseline of activity. Using a type of inducible reporter, measures of mRNA for gain or loss-of-signal activity can be used to understand the reporter gene at the transcription factor-level as they relate to the gene HIF1A. Furthermore, this assay endpoint can be referred to as a primary readout, because this assay has produced multiple assay endpoints where this one serves a reporter gene function. To generalize the intended target to other relatable targets, this assay endpoint is annotated to the dna binding intended target family, where the subfamily is basic helix-loop-helix protein.
Human liver HepG2 cells are transiently transfected with multiple reporter transcription units (MRTUs) in 6-well plates using FuGene 6 reagent (Roche; 3 ml FuGene/1 mg DNA). The MRTU constructs are regulated by a cis-regulating element (promoter). […] A major difference between the CIS and TRANS system is that in CIS activities of endogenous TFs are measured, whereas the TRANS assay evaluates changes in activities of exogenous, chimeric NR-Gal4 proteins. […] At the end of 24 hour incubation, total RNA was isolated using TriZol reagent (Invitrogen). The isolated RNA is then reverse-transcribed using oligo(dT) primer and Mo-MLV reverse transcriptase (Invitrogen) with DNAse I (Ambion) treatment for 30 min. The one-tenth of the produced cDNA was amplified by PCR using Taq DNA polymerase (Invitrogen) and two reporter sequence-specific primers. The PCR products were fluorescently labeled by primer extension with 6-arboxyfluorescein (6-FAM) 5'-labeled reporter sequence-specific primer (2 min at 95 C, 20 s at 68 C and 10 min at 72 C) and these products were digested with 5U of HpaI (New England Biolabs) for 2h at 37 C. The fragments were purified using Qiaquick PCR columns (Qiagen), analyzed on an ABI 3130xL genetic analyzer (Applied Biosystems) with peak positions identified by using a set of X-rhodamine (ROX)-labeled MapMarker1000 molecular weight standards (BioVentures). The raw capillary electrophoresis data was processed using Attagraph software (Attagene).

Structure (SMILES) | outcome | AC50
C[Si](C)(CCCN)O[Si](C)(C)CCCN | inactive | –
CCCCCCCC/C=C\CCCCCCCC(=O)OCCO | inactive | –
O=C(O)c1cc2ccccc2nc1C(=O)O | inactive | –
C=CC(=O)NC(C)(C)CS(=O)(=O)O | inactive | –
Cc1ccc(N)c([N+](=O)[O-])c1 | inactive | –
O=c1c2ccccc2nnn1CCl | inactive | –
CC(CC=O)c1ccccc1 (stereo not given) | inactive | –
CCC(Cc1ccccc1)(C(=O)c1ccc(N2CCOCC2)cc1)N(C)C (stereo not given) | – | 22.9 µM (active)
O=S(=O)(O)c1ccc2cc(O)c(S(=O)(=O)O)cc2c1 | – | 171 µM (active)
O=C1Nc2ccccc2C1(c1ccc(O)cc1)c1ccc(O)cc1 | – | 57.2 µM (active)
CCCCCCCCCCCCCCCC(=O)OCC | inactive | –
O=C(Oc1ccccc1)c1ccc2ccccc2c1O | – | 34.6 µM (active)
CCOCC(=O)O | inactive | –
CNC(=S)NN | inactive | –
CC(C)(Oc1ccc(C2CC2(Cl)Cl)cc1)C(=O)O (stereo not given) | inactive | –
CC1(C)O[C@@H]2C[C@H]3[C@@H]4C[C@H](F)C5=CC(=O)CC[C@]5(C)[C@H]4[C@@H](O)C[C@]3(C)[C@]2(C(=O)CO)O1 | inactive | –
CC=C1CC2C=CC1C2 (stereo not given) | inactive | –
C=C(C)[C@@H]1CCC2=CCC[C@@H](C)[C@]2(C)C1 | inactive | –
CC1=CC[C@H]2C[C@@H]1C2(C)C | inactive | –
CC1=NN(c2cc(S(=O)(=O)O)ccc2Cl)C(=O)C1N=Nc1ccccc1 (stereo not given) | inactive | –

Structure (SMILES) | outcome | AC50
CCCCCCCCCCOS(=O)(=O)O | inactive | –
CCOC(=O)c1ccc(N(C)C)cc1 | inactive | –
C=C(C)C(=O)OCCOc1ccccc1 | inactive | –
CCCCC/C=C\CCC=O | inactive | –
O=C(O)c1cc(Cl)cc([N+](=O)[O-])c1Cl | inactive | –
N[C@H]1C(O)O[C@H](CO)[C@H](O)[C@@H]1O (stereo not given in full) | inactive | –
C=C[C@](C)(O)CC[C@@H]1[C@@]2(C)CCCC(C)(C)[C@@H]2CC[C@@]1(C)O | inactive | –
C=CC(C)(C)C | inactive | –
CCCCCc1ccc(Cl)cc1 | inactive | –
OCCNCc1ccccc1 | inactive | –
Nc1ccc(N)c(Cl)c1 | inactive | –
CCCCC(CC)COC(=O)c1ccccc1 (stereo not given) | inactive | –
O=S(=O)(O)CC(O)CCl (stereo not given) | inactive | –
CC(C)c1ccc(C=O)cc1 | inactive | –
O=C1C(N(CO)C(=O)NCO)N(CO)C(=O)N1CO (stereo not given) | inactive | –
NNC(=O)c1cccc(C(=O)NN)c1 | inactive | –
CCCCCCCCCCOC(C)=O | inactive | –
COCCOCCOCCOCCOC | inactive | –
O=c1cc[nH]c(=S)[nH]1 | inactive | –
CC(=O)CC(N)=O | inactive | –
